Experiment [1] in a line: ATG_NFI_CIS: Attagene CIS-FACTORIAL HepG2 Assay for human Nuclear Factor I (NFI) (AID 2282989). Conditions: HepG2 cis-regulatory reporter, NFI response element transcription; actives raise or lower the signal. The gist of the method:
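After transient transfection of HepG2 with cis-promoter reporter constructs and 24 h dosing, RNA is reverse-transcribed, amplified, 6-FAM end-labelled and HpaI-digested before capillary analysis. Bidirectional curve fitting against DMSO.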

Experiment [2] deals with Myc proto-oncogene protein (Homo sapiens) (UniProt P01106). The experiment is described as follows: ATG_Myc_CIS: Attagene CIS-FACTORIAL HepG2 Assay for human Myelocytomatosis (Myc) Proto-Oncogene Transcription Factor (AID 2282990). Conditions: HepG2, Attagene cis-reporter transcription factor activity; actives raise or lower the signal. The gist of the method:
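Read-out: fluorescent reporter mRNA fragments resolved by capillary electrophoresis after RT-PCR. Human HepG2 liver cells carried transfected cis-element reporter units and were dosed for 24 h. Gain or loss of signal fitted relative to DMSO baseline.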

A short description of experiment [3]: ATG_NRF2_ARE_CIS: Attagene CIS-FACTORIAL HepG2 Assay for human Nuclear Factor Erythroid 2 Related Factor 2 (NFR2) response to Antioxidant Response Elements (ARE) (AID 2282992). Conditions: HepG2 Attagene ARE/NRF2 reporter, transcription factor activity; actives raise or lower the signal. The gist of the method:
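Fluorescence intensity of reporter-specific cDNA fragments, separated by capillary electrophoresis, reflects mRNA induction in transfected HepG2 cells at 24 h. Activity is fitted bidirectionally, DMSO serving as baseline.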

In experiment [4] the target is human Peroxisome Proliferator-activated Receptor delta (PPARd), PPARD (gene 5467) (UniProt Q03181). The experiment is described as follows: ATG_PPARd_TRANS: Attagene TRANS-FACTORIAL HepG2 Assay for human Peroxisome Proliferator-activated Receptor delta (PPARd) (AID 2283002; active means hit-call score of the fitted dose curve at least 0.9, where 1 is the maximum). A digest of the protocol: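 Read-out: reporter mRNA induction, quantified by fluorescent RT-PCR products resolved by capillary electrophoresis. Human HepG2 liver cells carried transiently transfected Gal4-UAS reporter constructs with chimeric NR-Gal4 fusions. Cells were dosed for 24 h; DMSO served as baseline.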
Chain of human Peroxisome Proliferator-activated Receptor delta (PPARd), PPARD (gene 5467) (Q03181 whole entry, looked up, the tested form may be a part): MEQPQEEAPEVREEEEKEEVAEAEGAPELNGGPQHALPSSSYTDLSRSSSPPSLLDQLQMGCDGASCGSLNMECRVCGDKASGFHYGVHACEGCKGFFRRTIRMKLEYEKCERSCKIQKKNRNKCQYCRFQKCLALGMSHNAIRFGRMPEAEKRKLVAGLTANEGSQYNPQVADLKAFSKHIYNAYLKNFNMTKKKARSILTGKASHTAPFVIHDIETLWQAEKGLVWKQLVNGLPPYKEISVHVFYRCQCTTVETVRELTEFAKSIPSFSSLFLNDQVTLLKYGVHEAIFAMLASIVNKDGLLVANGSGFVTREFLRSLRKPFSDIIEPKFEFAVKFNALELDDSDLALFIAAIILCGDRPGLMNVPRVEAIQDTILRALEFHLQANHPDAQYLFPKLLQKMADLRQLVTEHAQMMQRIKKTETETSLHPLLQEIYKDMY

Experiment [5] can be described thus: ATG_Oct_MLP_CIS: Attagene CIS-FACTORIAL HepG2 Assay for human Octamer-Binding Transcription Factor (Oct) (AID 2282993). Conditions: HepG2 Attagene cis-factorial Oct reporter, mRNA; actives raise or lower the signal. The gist of the method:
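Cells of the HepG2 line express promoter-controlled reporter sequences whose mRNA levels, after 24 h treatment, are measured by RT-PCR and capillary electrophoresis. Increases and decreases are scored relative to DMSO.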

Experiment [6] concerns the target Peroxisome proliferator-activated receptor gamma (Homo sapiens) (UniProt P37231). The experiment can be described thus: ATG_PPARg_TRANS: Attagene TRANS-FACTORIAL HepG2 Assay for human Peroxisome Proliferator-activated Receptor-gamma (PPARg) (AID 2283007; active means hit-call score of the fitted dose curve at least 0.9, where 1 is the maximum). The gist of the method:
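HepG2 cells transiently transfected with multiplexed GAL4-UAS reporter units and exogenous chimeric NR-Gal4 proteins; reporter mRNA quantified after 24 h compound exposure by RT-PCR, fluorescent labelling, HpaI digestion and capillary electrophoresis; gain-of-signal fitted versus DMSO baseline.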

Experiment [7] addresses Nuclear receptor subfamily 1 group I member 2 (Homo sapiens) (UniProt O75469). The experiment can be described thus: ATG_PXR_TRANS: Attagene TRANS-FACTORIAL HepG2 Assay for human Pregnane X Receptor (PXR) (AID 2283008; active means hit-call score of the fitted dose curve at least 0.9, where 1 is the maximum). The gist of the method: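 Transient HepG2 transfectants carrying multiplexed reporter transcription units; PXR activity read through a Gal4 chimera. 24 h exposure. RT-PCR/CE fluorescence; upward curve fit referenced to DMSO.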

The target in experiment [8] is human Retinoic Acid Receptor gamma (RARg), RARG (gene 5916) (UniProt P13631). The experiment is described as follows: ATG_RARg_TRANS: Attagene TRANS-FACTORIAL HepG2 Assay for human Retinoic Acid Receptor gamma (RARg) (AID 2283009; active means hit-call score of the fitted dose curve at least 0.9, where 1 is the maximum;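 on AC50: AC50 is for reporter induction above DMSO meaning RARg activation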). A digest of the protocol:
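Readout: reporter transcript levels via RT-PCR, 6-FAM primer-extension labelling, HpaI digestion and capillary electrophoresis. Cells: HepG2 carrying transfected RARg-GAL4 chimera plus UAS reporter set. Dosing 24 h; DMSO negative control.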

In experiment [9] the target is human RAR-related Orphan Receptor beta (RORb), RORB (gene 6096) (UniProt Q92753). The experiment can be described thus: ATG_RORb_TRANS: Attagene TRANS-FACTORIAL HepG2 Assay for human RAR-related Orphan Receptor beta (RORb) (AID 2283010; active means hit-call score of the fitted dose curve at least 0.9, where 1 is the maximum). The gist of the method:
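HepG2, transient MRTU transfection (GAL4-UAS reporters, exogenous NR-Gal4 chimeras); 24 h compound exposure; total RNA → RT-PCR → 6-FAM primer extension → HpaI digest → CE fluorescence. Positive direction vs DMSO baseline.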

Experiment [10] concerns the target Cellular tumor antigen p53 (Homo sapiens) (UniProt P04637). The experiment can be described thus: ATG_p53_CIS: Attagene CIS-FACTORIAL HepG2 Assay for human p53 Transcription Factor (AID 2282994). Conditions: HepG2 p53 cis-element reporter, Attagene mRNA; actives raise or lower the signal. A digest of the protocol:
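Transiently transfected HepG2 (multiple cis reporter transcription units); exposure 24 h; reporter RNA via RT-PCR, 6-FAM extension, 2 h HpaI digest at 37 C, CE detection; DMSO baseline.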

A short description of experiment [11]: BSK_3C_TissueFactor: BioMAP Diversity Plus: 3C Assay for Tissue Factor Biomarker Activity (AID 2282997). Conditions: BioMAP 3C HUVEC, tissue factor biomarker readout; actives raise or lower the signal. A digest of the protocol: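 Tissue factor on primary human umbilical vein endothelium was read by ELISA 24 h after dosing, gain or loss relative to DMSO. Cytotoxicity ran alongside via SRB (0.1%, TCA-fixed, 560 nm).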

Experiment [12] in a line: BSK_3C_uPAR: BioMAP Diversity Plus: 3C Assay for Urokinase-type plasminogen activator receptor (uPAR) Biomarker Activity (AID 2282998). Conditions: BioMAP 3C HUVEC, uPAR biomarker ELISA; actives raise or lower the signal. A digest of the protocol: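 Endothelial primary cells of human umbilical vein origin received test chemical; 24 h later uPAR was assayed by ELISA. Fitting was bidirectional, DMSO as negative control.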
(An ELISA detects its analyte on a solid surface through an enzyme-linked reagent.)

Experiment [13] is described as follows: BSK_3C_VCAM1: BioMAP Diversity Plus: 3C Assay for Vascular cell adhesion molecule 1 (VCAM1) Biomarker Activity (AID 2282999). Conditions: BioMAP 3C HUVEC, VCAM1 ELISA, cytokine-stimulated; actives raise or lower the signal. A digest of the protocol: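 HUVEC primary cells, 24 h compound exposure; VCAM-1 by ELISA; gain/loss of signal fitted bidirectionally vs DMSO baseline.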

Experiment [14] can be described thus: BSK_4H_Eotaxin3: BioMAP Diversity Plus: 4H Assay for Eotaxin 3 Biomarker Activity (AID 2283000). Conditions: primary human endothelial cells (HUVEC); actives raise or lower the signal. A digest of the protocol: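 Human umbilical vein endothelial cells (BSK_4H system) dosed with test chemical; Eotaxin-3 (CCL26) measured by ELISA 24 h after dosing. Bidirectional curve fitting relative to DMSO negative control as baseline.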

For experiment [15], the target named is human Peroxisome Proliferator-activated Receptor alpha (PPARa), PPARA (gene 5465) (UniProt Q07869). The experiment is described as follows: ATG_PPARa_TRANS: Attagene TRANS-FACTORIAL HepG2 Assay for human Peroxisome Proliferator-activated Receptor alpha (PPARa) (AID 2283001; active means hit-call score of the fitted dose curve at least 0.9, where 1 is the maximum;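 on AC50: potency for gain of reporter signal over DMSO so agonist or activator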). A digest of the protocol: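 Transient HepG2 transfection, GAL4-UAS reporters, NR-Gal4 chimeras; 24 h compound exposure. Readout: reporter transcripts by RT-PCR, 6-FAM primer extension, HpaI digest, capillary electrophoresis. Positive direction vs DMSO baseline.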
Chain of human Peroxisome Proliferator-activated Receptor alpha (PPARa), PPARA (gene 5465) (Q07869 whole entry, looked up, the tested form may be a part): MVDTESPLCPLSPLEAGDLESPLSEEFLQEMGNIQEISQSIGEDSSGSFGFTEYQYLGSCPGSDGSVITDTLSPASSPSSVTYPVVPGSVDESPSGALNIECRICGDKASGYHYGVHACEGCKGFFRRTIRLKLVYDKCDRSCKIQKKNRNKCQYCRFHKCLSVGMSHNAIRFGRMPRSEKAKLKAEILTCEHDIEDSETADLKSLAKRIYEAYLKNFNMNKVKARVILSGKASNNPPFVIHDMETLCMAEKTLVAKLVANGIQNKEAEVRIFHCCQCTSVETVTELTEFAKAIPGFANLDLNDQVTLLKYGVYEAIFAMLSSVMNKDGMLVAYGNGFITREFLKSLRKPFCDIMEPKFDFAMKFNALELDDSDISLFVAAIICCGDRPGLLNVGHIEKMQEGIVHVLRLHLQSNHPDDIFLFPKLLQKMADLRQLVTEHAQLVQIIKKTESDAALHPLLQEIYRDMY

Read-out in experiment [16]: Intercellular Adhesion Molecule 1 (ICAM1), ICAM1 (gene 3383)
The experiment can be described thus: BSK_3C_ICAM1: BioMAP Diversity Plus: 3C Assay for Intercellular Adhesion Molecule 1 (ICAM1) Biomarker Activity (AID 2283003). Conditions: primary human endothelial cells (HUVEC); actives raise or lower the signal. The gist of the method: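 ELISA read-out of ICAM-1; HUVEC (primary human), 3C system, 24 h post-dosing; bidirectional fit vs DMSO baseline.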

For experiment [17], the target named is human Retinoic Acid Receptor beta (RARb), RARB (gene 5915) (UniProt P10826). The experiment is described as follows: ATG_RARb_TRANS: Attagene TRANS-FACTORIAL HepG2 Assay for human Retinoic Acid Receptor beta (AID 2283004; active means hit-call score of the fitted dose curve at least 0.9, where 1 is the maximum). The gist of the method: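 Induction of reporter mRNA from a chimeric RARb-Gal4 construct was measured by RT-PCR, FAM labelling, HpaI digestion and capillary electrophoresis. Measurements followed 24 h compound treatment of transiently transfected human HepG2 liver cells, with DMSO as baseline.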
Chain of human Retinoic Acid Receptor beta (RARb), RARB (gene 5915) (P10826 whole entry, looked up, the tested form may be a part): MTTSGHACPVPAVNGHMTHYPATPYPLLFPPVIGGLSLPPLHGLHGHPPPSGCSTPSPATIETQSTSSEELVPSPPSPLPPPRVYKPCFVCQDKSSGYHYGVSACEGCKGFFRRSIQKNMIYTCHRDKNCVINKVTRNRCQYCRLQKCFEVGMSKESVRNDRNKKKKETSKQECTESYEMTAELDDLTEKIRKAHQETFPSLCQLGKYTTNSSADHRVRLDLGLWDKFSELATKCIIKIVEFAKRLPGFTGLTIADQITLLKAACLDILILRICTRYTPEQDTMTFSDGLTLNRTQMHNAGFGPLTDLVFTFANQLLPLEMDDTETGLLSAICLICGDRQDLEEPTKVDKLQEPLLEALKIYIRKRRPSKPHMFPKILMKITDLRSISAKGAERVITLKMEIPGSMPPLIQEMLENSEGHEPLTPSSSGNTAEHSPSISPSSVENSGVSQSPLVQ

For experiment [18], the target named is Retinoic acid receptor alpha (Homo sapiens) (UniProt P10276). The experiment can be described thus: ATG_RARa_TRANS: Attagene TRANS-FACTORIAL HepG2 Assay for human Retinoic Acid Receptor alpha (RARa) (AID 2283005; active means hit-call score of the fitted dose curve at least 0.9, where 1 is the maximum;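 on AC50: potency for increased reporter signal meaning RARa activation over DMSO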). The gist of the method: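 HepG2 transiently transfected with multiplex GAL4-UAS reporter units including a human RARa–GAL4 chimera; 24 h compound exposure. Reporter mRNA quantified by RT-PCR, 6-FAM labeling and capillary electrophoresis; gain of signal versus DMSO.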
Chain of Retinoic acid receptor alpha (Homo sapiens) (P10276 whole entry, looked up, the tested form may be a part): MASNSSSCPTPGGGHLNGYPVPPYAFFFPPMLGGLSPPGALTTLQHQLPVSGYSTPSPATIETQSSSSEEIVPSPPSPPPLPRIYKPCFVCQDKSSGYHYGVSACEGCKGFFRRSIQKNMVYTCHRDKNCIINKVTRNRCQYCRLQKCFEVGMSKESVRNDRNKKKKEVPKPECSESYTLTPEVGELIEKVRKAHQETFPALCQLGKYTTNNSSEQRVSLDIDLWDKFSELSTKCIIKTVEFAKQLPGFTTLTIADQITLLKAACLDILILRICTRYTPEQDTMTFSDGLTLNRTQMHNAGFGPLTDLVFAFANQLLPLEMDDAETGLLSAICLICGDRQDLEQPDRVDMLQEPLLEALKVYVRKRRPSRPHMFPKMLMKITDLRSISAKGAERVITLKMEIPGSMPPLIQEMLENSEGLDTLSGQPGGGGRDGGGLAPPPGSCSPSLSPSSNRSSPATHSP

Experiment [19] in a line: BSK_3C_Proliferation: Cell Proliferation Assessment in the BioMAP Diversity Plus: 3C Assay (AID 2283006).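 Further: potency may reflect either rise or fall in cell number versus DMSO.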 Conditions: primary human endothelial cells (HUVEC). The gist of the method: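 HUVEC, sub-confluent; 48 h chemical exposure; 10% TCA fix, 0.1% SRB stain, A560 total protein. Gain or loss of signal fitted both directions vs DMSO control.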

Values joined by “and” are separate entries in the source; they are usually repeats but may differ in a detail not shown here. Equal entries are not always repeated. Records with an inconclusive call do not appear. Active and inactive are the calls of the source. How the source made its calls, unless noted: active means hit-call score of the fitted dose curve at least 0.9, where 1 is the maximum; inactive means score below 0.9.

Chain of human Retinoic Acid Receptor gamma (RARg), RARG (gene 5916) (P13631 whole entry, looked up, the tested form may be a part): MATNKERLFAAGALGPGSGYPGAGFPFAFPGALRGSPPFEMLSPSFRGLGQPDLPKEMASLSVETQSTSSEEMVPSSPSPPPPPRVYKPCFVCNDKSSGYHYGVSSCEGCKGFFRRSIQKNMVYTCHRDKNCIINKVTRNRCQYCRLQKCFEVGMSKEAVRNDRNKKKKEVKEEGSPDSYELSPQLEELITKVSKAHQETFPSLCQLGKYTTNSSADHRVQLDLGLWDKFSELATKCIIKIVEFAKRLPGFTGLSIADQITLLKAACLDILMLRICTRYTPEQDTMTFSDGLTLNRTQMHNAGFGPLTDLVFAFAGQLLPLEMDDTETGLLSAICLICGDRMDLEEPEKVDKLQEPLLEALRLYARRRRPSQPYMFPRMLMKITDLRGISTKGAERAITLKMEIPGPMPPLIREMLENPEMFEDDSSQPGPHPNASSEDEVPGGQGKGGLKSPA
Chain of Cellular tumor antigen p53 (Homo sapiens) (P04637 whole entry, looked up): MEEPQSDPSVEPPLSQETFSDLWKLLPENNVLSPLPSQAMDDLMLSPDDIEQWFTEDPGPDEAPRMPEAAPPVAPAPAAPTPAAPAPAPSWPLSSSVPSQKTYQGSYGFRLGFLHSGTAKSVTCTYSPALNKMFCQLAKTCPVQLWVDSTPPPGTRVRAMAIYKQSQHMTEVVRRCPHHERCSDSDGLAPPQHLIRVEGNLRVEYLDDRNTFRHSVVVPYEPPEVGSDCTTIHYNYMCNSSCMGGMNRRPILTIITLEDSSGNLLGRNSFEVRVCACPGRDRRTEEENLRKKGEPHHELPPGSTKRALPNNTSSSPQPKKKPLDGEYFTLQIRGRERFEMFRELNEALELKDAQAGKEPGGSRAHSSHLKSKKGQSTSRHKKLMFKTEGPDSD
Chain of Nuclear receptor subfamily 1 group I member 2 (Homo sapiens) (O75469 whole entry, looked up, the tested form may be a part): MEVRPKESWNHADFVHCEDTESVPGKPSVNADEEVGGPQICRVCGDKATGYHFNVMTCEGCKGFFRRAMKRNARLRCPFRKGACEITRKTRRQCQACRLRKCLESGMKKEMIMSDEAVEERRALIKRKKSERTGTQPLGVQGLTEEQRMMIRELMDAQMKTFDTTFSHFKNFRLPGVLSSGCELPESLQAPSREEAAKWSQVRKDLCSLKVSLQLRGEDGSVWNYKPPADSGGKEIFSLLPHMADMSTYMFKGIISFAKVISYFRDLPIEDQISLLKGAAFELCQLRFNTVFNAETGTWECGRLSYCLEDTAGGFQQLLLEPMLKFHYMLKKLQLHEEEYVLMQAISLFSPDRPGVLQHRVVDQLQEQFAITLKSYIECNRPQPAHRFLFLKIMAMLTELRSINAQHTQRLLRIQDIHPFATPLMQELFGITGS
Chain of Peroxisome proliferator-activated receptor gamma (Homo sapiens) (P37231 whole entry, looked up, the tested form may be a part): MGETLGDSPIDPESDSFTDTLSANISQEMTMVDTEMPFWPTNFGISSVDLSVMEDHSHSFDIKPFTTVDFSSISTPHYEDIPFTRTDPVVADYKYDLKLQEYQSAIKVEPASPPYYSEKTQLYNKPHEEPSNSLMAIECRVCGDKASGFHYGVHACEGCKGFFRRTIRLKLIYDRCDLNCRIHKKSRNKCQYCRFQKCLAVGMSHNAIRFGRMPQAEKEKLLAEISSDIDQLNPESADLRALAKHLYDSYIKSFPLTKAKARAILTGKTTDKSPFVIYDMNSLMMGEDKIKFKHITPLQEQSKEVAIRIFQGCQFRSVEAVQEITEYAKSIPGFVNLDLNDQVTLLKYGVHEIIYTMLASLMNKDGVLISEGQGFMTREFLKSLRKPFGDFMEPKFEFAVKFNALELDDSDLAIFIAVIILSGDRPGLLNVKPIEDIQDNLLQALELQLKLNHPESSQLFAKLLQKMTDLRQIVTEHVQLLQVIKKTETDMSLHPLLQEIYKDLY
Chain of Myc proto-oncogene protein (Homo sapiens) (P01106 whole entry, looked up, the tested form may be a part): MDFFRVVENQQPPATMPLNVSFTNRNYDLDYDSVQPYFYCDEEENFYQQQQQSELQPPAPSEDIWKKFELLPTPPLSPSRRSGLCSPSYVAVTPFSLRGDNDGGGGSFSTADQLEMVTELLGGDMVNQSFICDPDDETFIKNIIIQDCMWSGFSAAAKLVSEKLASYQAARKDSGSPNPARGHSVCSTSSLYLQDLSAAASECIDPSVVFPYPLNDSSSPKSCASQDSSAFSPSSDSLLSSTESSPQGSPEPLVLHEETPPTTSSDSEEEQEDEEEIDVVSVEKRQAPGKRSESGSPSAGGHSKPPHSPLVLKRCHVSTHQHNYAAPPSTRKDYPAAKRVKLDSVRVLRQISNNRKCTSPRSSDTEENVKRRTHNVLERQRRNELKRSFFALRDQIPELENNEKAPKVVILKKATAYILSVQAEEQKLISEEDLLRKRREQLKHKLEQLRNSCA
Chain of human RAR-related Orphan Receptor beta (RORb), RORB (gene 6096) (Q92753 whole entry, looked up, the tested form may be a part): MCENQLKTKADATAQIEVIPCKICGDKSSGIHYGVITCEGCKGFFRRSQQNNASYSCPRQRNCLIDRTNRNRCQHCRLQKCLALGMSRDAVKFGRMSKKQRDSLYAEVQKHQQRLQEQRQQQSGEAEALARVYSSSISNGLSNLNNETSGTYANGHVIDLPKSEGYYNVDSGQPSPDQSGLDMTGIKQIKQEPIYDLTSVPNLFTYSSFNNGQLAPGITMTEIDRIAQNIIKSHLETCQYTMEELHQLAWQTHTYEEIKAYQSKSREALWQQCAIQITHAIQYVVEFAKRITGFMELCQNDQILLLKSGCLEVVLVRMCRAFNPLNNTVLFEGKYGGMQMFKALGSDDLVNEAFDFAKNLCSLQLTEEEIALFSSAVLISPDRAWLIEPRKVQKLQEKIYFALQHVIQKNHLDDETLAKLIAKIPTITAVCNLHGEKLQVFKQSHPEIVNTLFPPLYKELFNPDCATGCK

Turning to `O=C1CCC(=O)N1Cl`, the molecule was classed as inactive in [1], in experiment [2], in [3] and in [4].

For `Cc1cc(C)c(C)c(C)c1`, the molecule was called inactive in experiment [1], in [2], in [3], in experiment [5], in experiment [4] and in [6]. Moreover, the molecule was classed as inactive in experiment [7], in experiment [8] and in experiment [9].

In the case of `CCCOCCOCCOCCO`, the molecule was called inactive in experiment [1], in experiment [2], in experiment [3], in experiment [10], in [4] and in experiment [7].

What is called AC50 is the concentration giving half of the maximal activity seen. As for `CCCCCCCCCCCCCCCC[N+](C)(C)CC`, the molecule was called inactive in experiment [1], in experiment [5], in [4], in [17] and in experiment [7]. For the same molecule, the AC50 was 8.97 µM (active) in [2]; 12.1 µM (active) in experiment [11]; 0.65 µM (active) in experiment [12]; 3.17 µM (active) in experiment [13]; 2.24 µM (active) in experiment [14]; 13.3 µM (active) in experiment [15]. Also, the AC50 in experiment [16] is 3.44 µM (active); in experiment [18] it was 17.8 µM (active); in experiment [19], 636 nM (active); in experiment [6] it was 15.6 µM (active); in [8] it was 19.6 µM (active).

As to `Nc1ccc(N)c(Cl)c1`, the AC50 in [1] is 46.6 µM (active); in [2], 33.4 µM (active); in experiment [10], 33.4 µM (active); in [13] it was 7.54 µM (active) and 7.95 µM (active); in [14], 20 µM (active) and 15.1 µM (active); in experiment [4], 68 µM (active). In addition, the AC50 in [19] was 13.1 µM (active) and 16.2 µM (active); in experiment [7], 4.08 µM (active). Moreover, the result in experiment [5], in experiment [11], in experiment [12], in experiment [15], in [16] and in experiment [18] was inactive. Moreover, the molecule was classed as inactive in experiment [8].

Consider `O=C1Nc2ccccc2C1(c1ccc(O)cc1)c1ccc(O)cc1`, for which the molecule was called inactive in experiment [1], in experiment [2], in [4] and in experiment [6]. In addition, the AC50 in [3] is 178 µM (active).

`CCOC(=O)Cc1cccc2ccccc12`: the molecule was called inactive in [1], in experiment [2], in experiment [5], in [10], in experiment [15] and in experiment [17]. Besides, the outcome in experiment [18], in [7] and in experiment [8] was inactive. In addition, in experiment [6], the AC50 was 44.5 µM (active).

For the origin of these results see PubChem BioAssay (EPA / NIEHS).
